Laboratory results reported in PubChem BioAssay AID602346 (Broad Institute, 2012).
About 1,200 (0.35%) of roughly 340,000 compounds were called active. No stated cut-off is given here; in the data, active means inhibition above about 50% (passing the limit was not always enough); inconclusive means no clear call, values can overlap the other calls; inactive means below about 31%. The full list was thinned out, with actives kept by preference.

Assay: blockers of Vif multimerization in cells – imaging, HEK293T, single point, primary screen (AID 602346)
Details: Vif self-association by quenched fluorescence, 24 h, at 7.49 µM, hits give high values

inhibition, inactive:
COc1ccc(C2=NN(C(=O)c3cccnc3)C(c3ccccc3)C2)cc1 (stereo not given) -3.05%
CCc1nc2c(OCc3ccc(Cl)cc3Cl)cccn2c1N(C)C(=O)C(C)C -10.6%
Cc1ccccc1C1=NC(C(F)(F)F)(C(F)(F)F)c2c(n(-c3ccc(F)cc3)c(=O)[nH]c2=O)N1 -7.19%
Cc1ccc2[nH]c(=O)c(-c3nc4c(C)cccn4c3NCc3ccco3)cc2c1 -12.9%
O=C(CN1C(=O)c2cccc3cccc1c23)Nc1ccccc1 2.82%
CCOC(=O)C(=Cc1ccccc1)C(=O)c1ccccc1 -5.2%
COC(=O)c1ccc(COc2ccc(/C=N/NC(=O)C(=O)Nc3ccc(OC)cc3)cc2OC)o1 4.89%
COc1ccc(CC(NC(C)=O)C(=O)NC2CCN(C(=O)C3CC3)CC2)cc1OC (stereo not given) -0.652%
C[C@H]1CN([C@@H](C)CO)C(=O)c2cc(C3=CCCCC3)cnc2O[C@@H]1CN(C)C(=O)Cc1ccccc1 -21%
CC1CCN(c2ccc3c(c2)S(=O)(=O)c2cc(C(=O)O)ccc2C3=O)CC1 -0.214%
O=C(NCc1cccnc1)c1cc(C2CCCCN2C(=O)CCc2ccccc2)on1 (stereo not given) -0.0335%
O=C(CCc1ccc(O)cc1)NN=Cc1cc(Br)ccc1O -6.15%
CC(=O)Nc1cc(-c2ccc(N3CCN(C)CC3)cc2)cn2c(-c3ccc(F)cc3)cnc12 -22.4%
CCCOc1ccccc1C1CC(=O)Nc2cc3c(cc21)OCO3 (stereo not given) -2.32%
COc1ccccc1CNC(=O)c1cc(-c2cc(Cl)ccc2C)n[nH]1 20.2%
O=CNc1cc(-c2ccc(C(=O)N3CCOCC3)cc2)cn2c(-c3ccc(F)cc3)cnc12 6.34%
CC(OC(=O)c1ccc(Cl)cc1O)C(=O)NCCC1=CCCCC1 (stereo not given) 11.7%
COc1cncc(-c2cnc3sc(NCCc4ccccn4)nn23)c1 -4.71%
O=C(O)c1ccccc1-c1ccccc1C(=O)Nc1nccs1 13.1%
C=CCn1nc(C(=O)OCC)cc1-c1sc(NC(=O)c2ccccc2)nc1C -3.36%
Cc1cc(=O)[nH]c(SCC(=O)Nc2ccc(Br)cc2)n1 -3.77%
CCOC(=O)c1ccc(Nc2cc3ccccc3c(=O)[nH]2)cc1 9.05%
Cc1ccc(Cc2cnc(N)s2)o1 -1.08%
COc1ccc(C(=O)N2CCCCC2c2cc(C(=O)Nc3ccccc3)no2)cc1 (stereo not given) 13.8%
C/C(=N\NC(=O)c1ccc2ccccc2c1)c1cccnc1 -7.71%
CCC(CO)Oc1cc(NC(=O)c2cccc(F)c2)c2ncn(C(C)C)c2c1 (stereo not given) -4.4%
OC[C@@H]1CN(Cc2ccncc2)C[C@H](n2cnc3c(N4CCN(c5ccccc5)CC4)ncnc32)O1 -25.2%
CC(C)c1cc(N=O)cc(C(C)C)c1O 3.46%
CC12CCC(=O)C=C1CCC1C2C(O)CC2(C)C1CCC2(O)C(O)CO (stereo not given) 24%
CC(C)N=C1CCCC1C(=S)SSC(=S)C1CCCC1=NC(C)C (stereo not given) 0.152%
COc1ccc(-c2ccc(C(=O)NCCN3CCOCC3)c3occc23)c(C)c1 -8.68%
COc1ccc(CC(N)c2csc(NC(=O)NC(c3ccccc3)c3ccccc3)n2)cc1 (stereo not given) 2.09%
COc1ccc(C(CNC(=O)COc2ccc([N+](=O)[O-])cc2)N2CCCCC2)cc1 (stereo not given) 3.74%
Cc1ccc(C(=O)Nc2nc3ccc(Cl)cc3s2)o1 -31.1%
Cc1ccc(NC(=O)Cn2nnc(C(=O)NCc3ccco3)c2N)c(C)c1 -2.06%
COc1ccc(C(C#N)=C2C=CC(=NO)c3ccccc32)cc1 24.3%
COc1ccc(NC2CCCN(C(=O)c3ccccc3-c3ncc[nH]3)C2)cc1 (stereo not given) 10.8%
O=C(COC(=O)c1ccc(O)cc1)Nc1nccs1 2.05%
CN(Cc1ccc(C(F)(F)F)cc1)C(=O)[C@H]1O[C@@H](n2cnc3c(N)ncnc32)[C@H](O)[C@@H]1O -5.61%

inhibition, active:
O=C(NC1=CC(=O)c2ccccc2C1=O)c1ccccc1 120%
Cc1cc(C)c2c(-c3ccc(F)cc3)c(C#N)c(=O)n(C)c2n1 54.6%
COc1cc(NC(=O)c2ccc(-c3csc(C)n3)cc2)c(OC)cc1Cl 64%
CC1(C)CC(=O)C=C(NC2CC(C)(C)NC(C)(C)C2)C1 65.2%
CN(Cc1ccccc1)C(=O)CCC1CCN(C(=O)c2ccco2)CC1 132%
CC(C)(C)Oc1ncc(Br)c(OC(C)(C)C)n1 61.1%
CCCc1ccc(OCc2ccc(C(=O)N/N=C/c3cccc([N+](=O)[O-])c3)o2)c(OC)c1 53.7%
COc1cccc(NC(=O)CSc2nnc(Cc3ccc(OC)c(OC)c3)o2)c1 60.1%
CCOC(=O)c1nc(Nc2ccc(C(=O)OC)cc2)c2ccccc2n1 99.4%
CC(=NNC(=O)c1ccc2nc[nH]c2c1)c1ccc(Br)cc1 63.5%
COc1ccc(-c2nc3cnccn3c2NC2CCCCC2)cc1-c1cccc(Cl)c1 51.8%
